These results are taken from PubChem BioAssay AID431 (Sanford-Burnham Center for Chemical Genomics, 2006).

In all, about 63,000 compounds went through this assay and about 1,100 (1.7%) were called active. This is one part of a sample in which actives are shown more often than they occur. Entries with a potency or affinity are not part of this list. Values without a mark were called inactive.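 How the source made its calls: active means compounds whose percent cytotoxicity in the single-dose primary screen, scaled between solvent and toxic-drug controls, exceeds 50; inactive means the rest.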

The nature of the experiment: cytotoxicity in KRAS-transformed pancreatic duct cells, primary screen, cell-based, fluorescence, HTS (AID 431).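 Further: 0% = DMSO solvent wells and 100% = doxorubicin-treated wells.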 The following applies: HPDE-C7K KRASV12 cells, Alamar Blue viability, 48 h; at 10 µM; stronger effect = higher value. Background: The colour change of resazurin is a common sign of viable cells or microbes.
Regarding `O=S(=O)(NCCSc1nnc(-c2ccco2)n1-c1ccccc1)c1ccccc1`, the cytotoxicity is -7.3%.

Regarding `CC(=Nc1ccccc1)Nc1ccccc1`, the cytotoxicity is -3.8%. For the compound `CCN1CCN(Cc2cc(=O)oc3cc(C)cc(C)c23)CC1`, the cytotoxicity is 7.2%.

In the case of `Cc1ccc2nc(-c3ccccn3)oc2c1`, the cytotoxicity was 9.5%. With `CCC(=O)c1ccc(O)cc1`, the cytotoxicity was -12%. As to `CCOc1ccc(-c2n[nH]c(C)c2Oc2ccc(OC)cc2)c(O)c1`, the cytotoxicity was 16%. As to `Cc1cc(C#N)c(C)n1-c1cc(C(F)(F)F)ccc1N1CCOCC1`, the cytotoxicity was -11.9%.

With `CCOc1ccc(NC(=O)CCS(=O)(=O)c2ccc3c(c2)CCCN3C(C)=O)cc1`, the cytotoxicity was -19.8%. The same measure for `Cc1ccc2occ(CN3CCN(c4ccccc4)CC3)c(=O)c2c1`: -18.2%; for `Cc1nc2ccc3nc(NC(=O)c4ccc5c(c4)OCCO5)sc3c2s1`: -0.1%; for `CCSc1ccccc1C(=O)Nc1cc(C)on1`: -0.6%. On to `CN(CC(=O)Nc1ccccc1Cl)C(=O)COC(=O)CNC(=O)c1ccc(Br)o1`, for which the cytotoxicity is -18.6%. On to `O=C(COC(=O)c1cc(S(=O)(=O)N2CCOCC2)ccc1O)NCC1CCCO1` (stereo not drawn), for which the cytotoxicity was 55.2% (active). Consider `Cc1cc(C)c2c(c1)cc(C)c1nnc(SCC(=O)Nc3cc(C)on3)n12`, for which the cytotoxicity is 22.6%.

In the case of `Cc1cc2c(c(=O)n1CCN(C)C)C(c1ccncc1)C(C#N)=C(N)O2` (stereo not drawn), the cytotoxicity was 20.9%. `c1ccc2nc3c(nc2c1)sc1nc2ccccc2n13`: the cytotoxicity was -4%. For `COC(=O)C(C)Sc1nc2c(c(=O)[nH]c(=O)n2C)n1CCCc1ccccc1` (stereo not drawn), the cytotoxicity is -4.9%.

For the compound `COc1ccc(CCNS(=O)(=O)c2cccc(F)c2)cc1OC`, the cytotoxicity is -5.1%. Turning to `CC(C)Cc1nc(N2CCN(C(=O)C(C)C)CC2)c(C#N)c2c1CCC2`, the cytotoxicity was -14.5%. The same measure for `COC(=O)/C=C/S(=O)(=O)c1ccc(NC(C)=O)cc1`: 58.8% (active). For the compound `Cn1cc(/C=N/n2cnc3scc(-c4ccc(Cl)cc4)c3c2=O)c2ccccc21`, the cytotoxicity was 77.5% (active).

Regarding `O=C(Nc1cccnc1)C1CCCN(S(=O)(=O)c2cccc3nsnc23)C1` (stereo not drawn), the cytotoxicity was -2.5%. In the case of `COc1ccc2c(c1OC)C(=O)N1c3ccccc3C(=O)N(c3ccccc3F)C21` (stereo not drawn) it was 53.2% (active); in that of `O=C(O)COc1ccc2nsnc2c1Cl`, -27.6%; in that of `Nc1nonc1C(=O)NCCNCc1ccccc1OCc1ccccc1F`, 0.9%. In the case of `Cc1ccc(-n2c(N)c(-c3nc4ccccc4n3C)sc2=S)cc1` it was 9.5%. In the case of `COc1ccc(-c2cc(C(=O)N3CCN(c4ccccn4)CC3)c3ccccc3n2)cc1` it was 5.9%.

In the case of `CCOC(=O)C1=C(C)Nc2nnnn2C1c1cccc(OC)c1OC` (stereo not drawn), the cytotoxicity is -16.1%. For `Oc1c(/C=N/c2ncn[nH]2)ccc2ccccc12`, the cytotoxicity is 65.8% (active).

As to `COc1cccc(Oc2cncnc2-c2ccc(OC)cc2O)c1`, the cytotoxicity is 21.1%. As to `c1ccc(-c2ccc(-c3nc(-c4ccccn4)no3)cc2)cc1`, the cytotoxicity was -2.8%.

On to `CC(=O)c1ccc(NC(=O)C2CCCNC2=O)cc1` (stereo not drawn), for which the cytotoxicity is -14.4%. For the compound `Cc1ccccc1-n1c(C)nnc1SCC(=O)N1CC(=O)Nc2ccccc21`, the cytotoxicity is -8.9%. With `CC1CCN(CCNC(=O)C2CCCN(S(=O)(=O)c3cccc4nonc34)C2)CC1` (stereo not drawn), the cytotoxicity is -4.5%. As to `COc1ccc2[nH]c(=O)c(CN(C(=O)COc3ccccc3)C(C)C)cc2c1`, the cytotoxicity is -31.9%. Take `CC1Cn2c(nnc2-c2cccc(Cl)c2)S1` (stereo not drawn): the cytotoxicity was 3.6%. As to `Cc1ccc(-c2n[nH]c(=O)c3ccccc23)cc1N`, the cytotoxicity was 1.4%. On to `COC(=O)CCC(=O)Oc1ccc(OC(=O)CCC(=O)OC)cc1`, for which the cytotoxicity is 18.3%. As for `Cc1ccc2[nH]c3c(c2c1)CN(C(=O)CN1CCCc2ccccc21)CC3`, the cytotoxicity is 54.4% (active). In the case of `CCOc1ccc(S(=O)(=O)Nc2cc(Cl)ccc2O)cc1`, the cytotoxicity was 64.5% (active).

Turning to `CCOC(=O)Cn1nc(-c2ccc(Cl)cc2)cc1N`, the cytotoxicity was 0.5%. In the case of `Cc1cccc(N2CCN(C(=O)C3CCCN(S(=O)(=O)c4cccc5cccnc45)C3)CC2)c1C` (stereo not drawn) it was 24.5%; in that of `CCCN(CCC)C(=O)C1CCN(c2cc(C)nc3c(-c4ccc(OC)c(OC)c4)c(C)nn23)CC1`, 7.2%; in that of `C=CCn1c(SCc2csc(C)n2)nc2scc(-c3ccc(C)o3)c2c1=O`, 80.2% (active).

As to `CN1/C(=C\P(=O)(N(C)C)N(C)C)C(C)(C)c2ccccc21`, the cytotoxicity is -1.6%.

On to `COc1cc2nc(N3CCN(C(=O)c4ccco4)CC3)nc(N)c2cc1OC`, for which the cytotoxicity was 90.2% (active). For `Cc1cnc(C(=O)Nc2ccccc2C(=O)N2CCOCC2)cn1`, the cytotoxicity was 1.7%. In the case of `Cc1ccc(C(=O)Nc2nc3ccccc3n2CCN2CCCC2)cc1` it was -3.5%; in that of `Cn1c(=O)c2c(nc(SCC(=O)O)n2Cc2cccc(C(F)(F)F)c2)n(C)c1=O`, -7.6%; in that of `COc1cc(OC)cc(-c2cc(NC(C)=O)n[nH]2)c1`, -2%. As to `Cc1[nH]nc(-c2ccc(O)cc2O)c1Oc1ccccc1`, the cytotoxicity was 63.9% (active). Regarding `Brc1ccc(-c2nnc(-c3ccccc3Br)o2)cc1`, the cytotoxicity is -2.3%. Turning to `CCCCCOC(=O)c1ccc(NC(=O)c2ccco2)cc1`, the cytotoxicity was 80.3% (active). Consider `Cc1cccc2cc(C#N)c(SCC(=O)N3CCC(C)CC3)nc12`, for which the cytotoxicity was 2.7%.

Turning to `CC(=O)Nc1nc(C)c(Oc2ccccc2)c(=O)[nH]1`, the cytotoxicity was 6.8%. Regarding `O=C(NC1CCCC1)C1CC1c1ccccc1` (stereo not drawn), the cytotoxicity was 17.8%. In the case of `C=CCc1ccccc1OCC(O)CN1CCN(c2ccccc2OC)CC1` (stereo not drawn) it was 6.9%; in that of `CC1CCN(CC(O)COC2CCC(C(C)(C)C)CC2)CC1` (stereo not drawn), 50.3% (active); in that of `COC(=O)c1[nH]c2c(c1C)C(=O)CC(c1ccccc1)C2` (stereo not drawn), 48.3%.

For the compound `CCCOc1cccc(C(=O)Nc2cccc(NC(=O)c3ccco3)c2)c1`, the cytotoxicity is 7.4%. Consider `Cc1cccc(NC(=O)c2ccc(S(=O)(=O)N3CCCCC3)cc2)n1`, for which the cytotoxicity is 2.7%. As for `O=C(c1cc2cc(Br)ccc2oc1=O)N1CCN(c2ccccn2)CC1`, the cytotoxicity is -8.8%.

Regarding `O=C1c2cccnc2C(O)N1Cc1ccc(F)cc1` (stereo not drawn), the cytotoxicity was 1.3%. In the case of `COc1ccc(S(=O)(=O)N2CCCCC2)cc1C(C)C` it was -10.6%; in that of `CCC1CCCCN1S(=O)(=O)c1ccc(C(=O)Nc2nnc(-c3cccs3)o2)cc1` (stereo not drawn), 11.8%; in that of `COc1ccc2c(c1)C(=O)CC(c1ccccc1F)O2` (stereo not drawn), 7.5%. In the case of `CCc1oc2ccccc2c1C(=O)CCN1CCCCC1`, the cytotoxicity is 9.9%. For the compound `CCN(CC(=O)NCc1cccs1)S(=O)(=O)c1cccc(C(C)=O)c1`, the cytotoxicity is -12.5%.

On to `Cc1cccc(N2CCN(C(=O)c3cn(C)c(=O)c4c3c3ccccc3n4C)CC2)c1C`, for which the cytotoxicity is 88.5% (active). With `CCOC(=O)Cn1cnc2c(nnn2Cc2ccc(Cl)cc2)c1=O`, the cytotoxicity is -1%. On to `CC(=O)N1CC=C2C(C#N)=C(N)C(C#N)(C#N)[C@H](c3ccoc3)[C@H]2C1`, for which the cytotoxicity is 13.2%. In the case of `CCOc1ccc(NC(=O)Cn2nnc(-c3ccccc3NC(=O)CC)n2)cc1`, the cytotoxicity was 5.1%. For `CC1(C)CC(=O)C2=C(C1)Nc1ccccc1NC2c1ccccn1` (stereo not drawn), the cytotoxicity is -20%.

Turning to `C[C@]12CC[C@@H]3c4ccc(OC(=O)c5ccccc5)cc4CC[C@H]3[C@@H]1CC[C@@H]2O`, the cytotoxicity is 54.4% (active). In the case of `CC(C)(NO)/C(=N/O)c1ccc(Br)cc1`, the cytotoxicity is -3.6%. As for `O=C(CCOc1ccccc1)OCC(=O)c1cc2ccccc2o1`, the cytotoxicity was -20.1%.

As for `COc1cc(S(=O)(=O)NCC2CCCO2)c(OC)cc1Cl` (stereo not drawn), the cytotoxicity was -5.9%. As to `CCCOc1ccc(N2C(=O)C3ON(c4ccccc4)C(c4ccc(O)c(OC)c4)C3C2=O)cc1` (stereo not drawn), the cytotoxicity was 81.7% (active).

Take `Cc1ccc2[nH]c3c(c2c1)CCC3=O`: the cytotoxicity was -12.2%. The same measure for `COc1ccccc1NC(=O)Cc1noc(CSc2cc(C)c3ccccc3n2)n1`: -4.4%. The same measure for `CC(=O)Oc1ccc2cc(-c3nc4ccccc4n3C)c(=O)oc2c1`: -1.4%.

Consider `COC(=O)C1=C(C)NC(=O)C1(NC(=O)CN1CCCC1=O)C(F)(F)F` (stereo not drawn), for which the cytotoxicity is 13.1%.

On to `O=C(NCc1ccco1)c1ccc2c(c1)C(=O)c1ccccc1-2`, for which the cytotoxicity is 5.3%. The same measure for `Brc1ccc(C2=Nn3c(nnc3-c3n[nH]c4c3CCC4)SC2)cc1`: 53.5% (active); for `COCCNC(=O)CN1CCC(NC(=O)Nc2ccccc2)CC1`: -1%.

In the case of `O=C(CSc1nnc(-c2ccc(O)cc2)n1Cc1ccco1)c1cccs1`, the cytotoxicity is 2.5%. The same measure for `N#Cc1c2c(c(=S)n(-c3ccccc3)c1N)CCCC2`: 0.5%; for `CCOC(=O)c1[nH]c(C)c(C(=O)NCCN2CCOCC2)c1C`: 8.4%; for `O=C(NC1CCCCC1)C(c1ccc(F)cc1)N(Cc1ccco1)C(=O)Cn1nnc2ccccc21` (stereo not drawn): -8.2%. Take `COc1ccc(OC)c(C2CC(=O)c3c([nH]c(C(=O)OCC4CCCO4)c3C)C2)c1` (stereo not drawn): the cytotoxicity is 7.8%. Consider `Oc1ccc(CN2CCCc3ccccc32)c2cccnc12`, for which the cytotoxicity was 36.7%. As to `CC1(C)Cc2ccccc2-c2nc(NCCO)n(-c3ccccc3)c(=O)c21`, the cytotoxicity is -9.1%. Take `CCOC(=O)N1CCN(C(=O)c2cc(-c3ccc(OCC)cc3)nc3ccccc23)CC1`: the cytotoxicity is 63.5% (active).

For `COc1ccc(C2C(C#N)=C(SC)NC3=C2C(=O)CC(C)(C)C3)cc1` (stereo not drawn), the cytotoxicity is -1.7%. As for `O=C(CSc1nc(-c2ccccc2)nc2c1CCCC2)N1CCOCC1`, the cytotoxicity is -14.2%.

In the case of `O=C(O)CCS(=O)(=O)Cc1ccccc1F`, the cytotoxicity is 1.1%.

Take `COc1ccc(C2=Nn3c(nnc3-c3ccccn3)SC2)cc1OC`: the cytotoxicity is -4.6%. Regarding `O=C(O)CSc1nnc(-c2ccccc2)o1`, the cytotoxicity is 19.6%.
